Source: PubChem (National Center for Advancing Translational Sciences (NCATS))
Tb PGK inh: qHTS Assay to Find Inhibitors of Phosphoglycerate Kinase | Phosphoglycerate kinase, glycosomal (Trypanosoma brucei brucei), P07378 | PGK/GAPDH coupled, Kinase-Glo luminescence, 60 min | Potency, µM (doses to about 57.5 µM), inactives show at the highest dose activity change, negative = inhibition, most hits filed as inhibitors | 0.043% of 380,000 active | AID 602233, 2012; further: potency means the concentration at half of the fitted maximal effect; on the % scale 0 is the no-effect control and ±100 the full control effect; nearly all actives have a fitted effect of over 60% in size
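Recombinant glycosomal PGK reaction used 1,3-bisphosphoglycerate generated in-well by GAPDH (100nM final) in 100mM TEA pH 7.6, 5mM MgCl2, 0.01% Tween-20. After 60 minutes at room temperature, ATP was read by Kinase-Glo Plus luminescence end-point.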
Tb PFK inh-1: qHTS Assay to Find Inhibitors of T. brucei phosphofructokinase; 0.17% of 330,000 active; ATP-dependent 6-phosphofructokinase (Trypanosoma brucei brucei), O15648; Potency, µM (series often up to 57.5 µM), inactives show at the top dose activity, negative = inhibition, usual class: inhibitors; AID 485367, 2010; T. brucei PFK, ADP-Glo luminescence;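 further: potency means the concentration at half of the fitted maximal effect; 0% = uninhibited 1x PFK enzyme wells and -100% = no-enzyme wells; nearly all actives have a fitted effect of over 60% in size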
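Activity is normalized to no-enzyme wells (full inhibition) and 1.25 nM enzyme wells (no inhibition). Reaction: 0.5 mM F6P, 0.1 mM ATP, 45 min RT, ADP-Glo luminescence; concentration-response curves fitted and classed by quality.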
Pin1 inh: qHTS Assay to Find Inhibitors of Pin1; Peptidyl-prolyl cis-trans isomerase NIMA-interacting 1 (Homo sapiens), Q13526; Potency, µM (titrated, usually from 115 µM), for the others: at the top dose activity, negative = inhibition, actives largely listed as inhibitors; 0.009% of 390,000 active; Pin1 FP peptide displacement, HiFluor488, 10 min; active means well fitted inhibition curve with a large enough effect in the polarisation, with a control signal flat, not every such curve was filed as active; inconclusive means small, poorly fitted or top-dose-only effect, or effect the other way, or a change in a side signal; inactive means no such curve, though single readings can be large or run the other way; the % refers to the polarisation; further: potency means the concentration at half of the fitted maximal effect; on the % scale 0 is the no-effect control and ±100 the full control effect
Target sequence (Q13526 whole entry, looked up): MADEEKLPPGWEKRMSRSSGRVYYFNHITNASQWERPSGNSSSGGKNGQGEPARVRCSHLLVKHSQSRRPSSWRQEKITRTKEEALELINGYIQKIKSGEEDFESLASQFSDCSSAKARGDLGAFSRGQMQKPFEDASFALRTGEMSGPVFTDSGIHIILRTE
PI4K2A inh: qHTS for small molecular inhibitors of PI4K2A; purified PI4K2A, ADP-Glo luminescence, 1 h; active compounds read low; activity change, negative = inhibition, % at 76.9 µM; 0.13% of 420,000 active; in the data active means activity change below about -50%; inconclusive means mostly about -30% to -49%;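 further: -100% = wells without enzyme as full effect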
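PI4K2A activity was measured by ADP-Glo luminescence: enzyme (4 ug/mL stock) and phosphatidylinositol (1.2 mM stock) in Tris pH 7.5/MgCl2/EGTA/Triton X-100 buffer were reacted with ATP (300 microM stock) for one hour at ambient temperature.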
Chronic BCR inh: qHTS Assay to Find Inhibitors of Chronic Active B-Cell Receptor Signaling. ABC-DLBCL IkBa-CBG/CBR reporter, luminescence ratio, 4 h. Potency, µM (doses to about 46.1 µM), without a hit: top-dose activity change, negative = inhibition, usual class: inhibitors. 0.05% of 340,000 active; active means well fitted inhibition curve with a large enough effect in the signal ratio, with a control signal flat, not every such curve was filed as active; inconclusive means small, poorly fitted or top-dose-only effect, or effect the other way, or a change in a side signal; the % refers to the signal ratio;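 further: potency means the concentration at half of the fitted maximal effect; plate controls were basal doxycycline-induced cells for no effect and cells given 10 µM MG132 for full effect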
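Cell line TMD8 (human ABC DLBCL), stably expressing tet-inducible CBG68-IkBa fusion and CBR; IMDM/0.5% FBS; cpd up to 46 uM; dox induction, 4 h, 37C/5% CO2; dual luminescence; green/red ratio; MG132 control.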
Tb PFK KinaseGlo: Tb PFK orthogonal confirmatory assay using ATP depletion (Kinase-Glo Plus) as an alternative measure of Tb PFK activity: Hit Validation; shares compounds with Tb PFK inh-1; Tb PFK enzyme, ATP depletion, Kinase-Glo Plus luminescence; Potency, µM (top dose mostly 57.5 µM), without a hit: at the top dose inhibition; 47% of 1,100 active; AID 504636, 2011; calls by dose curve; further: potency means the concentration at half of the fitted maximal effect; nearly all actives have a fitted effect of over 60% in size
Tb PFK inh-2: Inhibitors of T. brucei phosphofructokinase: Hit Validation; Potency, µM (top dose mostly 57.5 µM), for the others: top-dose activity change, negative = inhibition, hits mostly inhibitors; 41% of 1,100 active; AID 504637, 2011; purified T. brucei PFK, ADP-Glo luminescence, 45 min; shares compounds with Tb PFK inh-1;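 further: potency means the concentration at half of the fitted maximal effect; plate controls were full PFK enzyme control for no effect and no enzyme control for full effect; nearly all actives have a fitted effect of over 60% in size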
* = called active by the depositor; i = inactive; u = inconclusive; x = not tested or not shown; [ ] = another dose, or the depositor's remark. Compounds with a hit are over-represented: about 0.34% of the library has one in this group of screens. Unless noted, the call rests on the fitted dose curve; in most records, active means well fitted curve in the direction sought with a large enough effect; inconclusive means small, poorly fitted or top-dose-only effect, or another doubt; inactive means no such curve, though single readings can be large; an effect the other way counts as inactive or inconclusive.

SMILES	Tb PGK inh	Tb PFK inh-1	Pin1 inh	PI4K2A inh	Chronic BCR inh	Tb PFK KinaseGlo	Tb PFK inh-2
O=[N+]([O-])c1ccc(C2CC(c3ccccc3)=Nc3ccccc3S2)cc1 (centres undefined)	i	u	2%	-1	u	7%	1%
O=C(CCC(=O)N1CCOc2ccc(Cl)cc21)NCCN1CCOCC1	-1%	u	1%	2	-5%	u	u
Cc1ccc(-n2c(N)c(C(=O)N3CCOCC3)sc2=S)cc1	-5%	-16%	3%	4	u	x	x
O=[N+]([O-])c1ccc(N/N=C/c2ccc(O)c(O)c2O)c(S(=O)(=O)N2CCOCC2)c1	-1%	u	u	-21	0%	u	u
Cc1c(N2C(=O)/C(=C/c3ccccc3)SC2=S)c(=O)n(-c2ccccc2)n1C	4%	-5%	2%	-1	-15%	x	x
C=CCNC(=O)N1CCc2[nH]c3ccc(F)cc3c2C1	x	u	u	-2	u	u	u
COc1ccc(/C(C)=C/C(=O)O)c(OC)c1	x	x	x	-1	x	x	x
COc1ccc(N=C2SC(C(N)=O)CC(=O)N2Cc2ccc3c(c2)OCO3)cc1 (centres undefined)	u	u	-2%	-2	u	1.7µM*	u
CCCSS/C(CCO)=C(\C)N(C=O)Cc1cnc(C)nc1N	x	x	x	0	x	x	x
O=C(O)c1ccccc1NS(=O)(=O)c1cccc(-n2sc3ccccc3c2=O)c1	-3%	2.4µM*	5%	-18	u	12µM*	24µM*
O=C(O)C1CC(c2ccccc2)=Nc2ccccc2S1 (centres undefined)	i	0%	1%	5	u	x	x
Fc1ccc(C2CC(c3ccco3)=Nc3ccccc3S2)cc1 (centres undefined)	-4%	u	-2%	-13	u	7%	-12%
CCNS(=O)(=O)c1ccc(NC(=O)Cn2cc([N+](=O)[O-])cn2)cc1	4%	12µM*	1%	0	2%	12µM*	u
O=[N+]([O-])c1ccc(NCc2ccncc2)cc1	2%	5.4µM*	-3%	-1	6%	3.4µM*	7.6µM*
Fc1ccc(C2CC(c3ccco3)=NN2c2ccccc2)cc1 (centres undefined)	4%	12%	u	1	u	x	x
OCCN1CCN(C(=S)c2ccc(Cl)c(Cl)c2)CC1	i	19µM*	-7%	-5	u	5.4µM*	13µM*
O=C1CC(=O)N(CCNc2ncc(C(F)(F)F)cc2Cl)C(=O)N1	-1%	-6%	u	-19	10%	x	x
ClC(Cl)(c1nnnn1-c1ccccc1)c1nnnn1-c1ccccc1	-5%	11µM*	-7%	u	0%	3.4µM*	11µM*
CC(=O)N(C)Cc1ccc(C(=O)CCl)cc1	-7%	u	-1%	0	u	2.4µM*	3µM*
N#Cc1nc(Nc2ccc(C(F)(F)F)cc2)nc(NC2CCCC2)n1	x	x	10%	x	x	x	x
c1ccc(NCc2ccncc2)cc1	-1%	-24%	-1%	0	-7%	x	x
FCCN(CCF)c1cccc(Cl)c1	-1%	19µM*	4%	-1	3%	8.5µM*	24µM*
